Source: the supplement of paper PMC10338343
± gives the standard deviation.

How the values were obtained:
[1] = tested on: MILI (PIWIL2) piRISC loaded with L1MC piRNA (26 nt); assay: pre-steady-state target cleavage rate (min^-1); guide: L1MC piRNA 5'p-UAACUAAAUACUAUGCAAGCUGUAGG; higher = faster piRNA-guided slicing of the target;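 further: 1 nM active piRISC with 0.1 nM target library at 33 °C single turnover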
How it was run: (§1)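 In this Cleave-'n-Seq assay, uncleaved targets were sequenced and normalised to depth and to weakly complementary targets. They came from a transcribed, DNA-blocked target RNA library […] mixed with 1 nM active affinity-purified piRISC carrying one synthetic guide, with or without 500 nM GTSF1 partner protein, in HEPES–potassium acetate buffer at 33 °C for 0–8 or 0–960 min. After three trials were pooled and k3 was capped at 0.0001 min^-1, the pre-steady-state cleavage rate was obtained from a burst-and-steady-state fit.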

[2] = tested on: EfPiwi piRISC loaded with L1MC piRNA (26 nt); assay: pre-steady-state target cleavage rate (min^-1); auxiliary factor: 500 nM Ephydatia muelleri Gtsf1; guide: L1MC piRNA 5'p-UAACUAAAUACUAUGCAAGCUGUAGG; MIWI and MILI are mouse PIWI proteins and EfPiwi is from a freshwater sponge; tags in brackets are library labels; higher = faster piRNA-guided slicing of the target
How it was run: as §1

[3] = auxiliary factor: 500 nM mouse GTSF1
[4] = auxiliary factor: none (no GTSF1)

| Sequence | pre-steady-state target cleavage rate [1, 3] | pre-steady-state target cleavage rate [1, 4] | pre-steady-state target cleavage rate [2] |
| --- | --- | --- | --- |
| UCCUGCUACAGCAUGCAUUGUAUUUAGUUA | 0.213 ± 0.02 | 0.00734 ± 0.0026 | 0.0119 ± 0.0032 |
| UCCUCCUACAGCUUGGAUAGUAUAUAGUUA | 0.195 ± 0.022 | 0.0033 ± 0.0023 | 0.00941 ± 0.0032 |
| UCCUGGAACAGCAUGCAUAGUAUAUAGUUA | 0.247 ± 0.025 | 0.0058 ± 0.0025 | 0.0106 ± 0.005 |
| UCCUGCUACAGCUAGCAUAGUAUUUAGUUA | 0.354 ± 0.027 | 0.00624 ± 0.0029 | 0.0287 ± 0.0081 |
| UCCUGCUACAGGAAGCAUAGUAUUUAGUAA | 0.254 ± 0.024 | 0.00762 ± 0.0022 | 0.00302 ± 0.0027 |
| UCCUGCUUACAGCUUGCAUAGUAUUUAGUUA | 0.451 ± 0.043 | 0.0088 ± 0.0032 | 0.0638 ± 0.015 |
| UCCUGCUACAGGUUGCAUAGUAUUAAGUUA | 0.208 ± 0.034 | 0.00616 ± 0.0022 | 0.00526 ± 0.0024 |
| UCCUGGGACAGCUUGCAUAGUAUUUAGUUA | 0.231 ± 0.024 | 0.0138 ± 0.0034 | 0.0163 ± 0.0059 |
| UCCUGGUACAGUUUGCAUAGUAUUUAGUUA | 0.254 ± 0.02 | 0.0161 ± 0.005 | 0.00421 ± 0.0025 |
| UCCUGGAUGAGCUUGCAUUGUAUUUAGUAA | 0.127 ± 0.021 | 0.00311 ± 0.0025 | 0.00311 ± 0.0025 |
| UCCUGGAACUCCUUGCAUAGUAUUUAGUAA | 0.169 ± 0.02 | 0.00259 ± 0.0025 | 0.00371 ± 0.0017 |
| UCCUGGAACAGCUUGCUUAGUAAUUAGUUA | 0.213 ± 0.019 | 0.00562 ± 0.0024 | 0.00639 ± 0.0027 |
| UCCUGGAUGAGCAUGCAUAGUAUUUAGUUA | 0.199 ± 0.016 | 0.00939 ± 0.0029 | 0.0207 ± 0.0065 |
| UCCUGGAUGAGCUGUGCAUAGUAUUUAGUUA | 0.191 ± 0.013 | 0.0151 ± 0.0044 | 0.0255 ± 0.0063 |
| UCCUCCUACAGCAUGCAUUGUAUUUAGUUA | 0.217 ± 0.015 | 0.0102 ± 0.0027 | 0.0134 ± 0.0043 |
| UCCUGCUACCGCUUGCAUAGUAUUUAGUUA | 0.368 ± 0.035 | 0.0103 ± 0.0044 | 0.0156 ± 0.005 |
| UCCUGCGUACAGCUUGCAUAGUAUUUAGUUA | 0.314 ± 0.021 | 0.0109 ± 0.0033 | 0.0434 ± 0.012 |
